Measured values: the supplement of paper PMC11006884
The full data set covers some 6,500 targets. This sample favours those with a hit. About 2% of all pairs of compound and target were hits.

Compound: COC(=O)C#Cc1ccccc1 [methyl 3-phenylpropiolate]
Assay: log2 ratio of iodoacetamide-alkyne labeling of the cysteine site, DMSO over compound (competition); higher = stronger covalent engagement of the cysteine by the compound, active = 1 or more
Conditions: 500 µM; treatment time 1 h; system: HEK293T cell lysate
Method in brief: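 HEK293T lysate (2 mg/mL) was treated with DMSO or electrophile (500 µM, 1 h, ambient temperature), then iodoacetamide alkyne (1 h), clicked to sCIP-TMT reagents, pooled, trypsin-digested overnight at 37 °C, streptavidin-enriched and acid-eluted. Peptides were run on Orbitrap Eclipse LC-MS/MS with FAIMS and quantified in FragPipe. The log2 competition ratio per cysteine is mean control-channel over mean compound-channel reporter intensity. Duplicate channels and three replicates were used, and cysteines quantified in only one replicate were excluded.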

Chain of UniProt P54578 (P54578 whole entry): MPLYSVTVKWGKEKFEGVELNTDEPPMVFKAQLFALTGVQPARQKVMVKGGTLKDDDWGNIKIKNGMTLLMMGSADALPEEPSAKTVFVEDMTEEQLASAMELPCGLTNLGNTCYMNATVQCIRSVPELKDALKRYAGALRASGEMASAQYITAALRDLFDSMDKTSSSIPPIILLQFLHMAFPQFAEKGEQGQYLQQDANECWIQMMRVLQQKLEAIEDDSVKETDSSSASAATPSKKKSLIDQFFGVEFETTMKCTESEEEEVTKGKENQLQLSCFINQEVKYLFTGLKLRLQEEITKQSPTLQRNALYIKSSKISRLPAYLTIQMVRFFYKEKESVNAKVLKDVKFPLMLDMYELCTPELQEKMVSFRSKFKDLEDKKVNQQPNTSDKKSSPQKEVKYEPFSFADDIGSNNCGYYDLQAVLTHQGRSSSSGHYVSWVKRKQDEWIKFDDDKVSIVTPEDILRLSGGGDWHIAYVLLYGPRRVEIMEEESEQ
Chain of UniProt Q1KMD3 (Q1KMD3 whole entry, looked up): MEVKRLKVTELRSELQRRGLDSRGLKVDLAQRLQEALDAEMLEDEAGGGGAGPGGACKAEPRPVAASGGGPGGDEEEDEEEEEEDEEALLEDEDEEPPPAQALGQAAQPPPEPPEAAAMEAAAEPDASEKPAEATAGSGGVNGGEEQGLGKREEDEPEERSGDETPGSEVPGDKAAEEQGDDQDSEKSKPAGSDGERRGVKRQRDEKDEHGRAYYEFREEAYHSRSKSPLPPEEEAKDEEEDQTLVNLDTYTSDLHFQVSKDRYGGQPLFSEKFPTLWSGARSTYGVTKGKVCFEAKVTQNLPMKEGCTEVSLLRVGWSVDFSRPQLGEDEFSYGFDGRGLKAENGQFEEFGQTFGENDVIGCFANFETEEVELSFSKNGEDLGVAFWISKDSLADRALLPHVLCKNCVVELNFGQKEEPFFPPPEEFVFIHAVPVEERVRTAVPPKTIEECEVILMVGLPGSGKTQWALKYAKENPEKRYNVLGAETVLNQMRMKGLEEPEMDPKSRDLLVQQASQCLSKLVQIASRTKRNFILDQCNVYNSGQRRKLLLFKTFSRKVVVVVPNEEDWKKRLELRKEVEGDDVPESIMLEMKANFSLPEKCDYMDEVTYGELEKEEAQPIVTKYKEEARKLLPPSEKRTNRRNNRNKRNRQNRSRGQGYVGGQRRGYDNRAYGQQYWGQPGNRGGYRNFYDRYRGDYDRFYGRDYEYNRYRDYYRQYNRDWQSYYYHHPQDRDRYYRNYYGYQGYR
Chain of UniProt Q13838 (Q13838 whole entry, looked up): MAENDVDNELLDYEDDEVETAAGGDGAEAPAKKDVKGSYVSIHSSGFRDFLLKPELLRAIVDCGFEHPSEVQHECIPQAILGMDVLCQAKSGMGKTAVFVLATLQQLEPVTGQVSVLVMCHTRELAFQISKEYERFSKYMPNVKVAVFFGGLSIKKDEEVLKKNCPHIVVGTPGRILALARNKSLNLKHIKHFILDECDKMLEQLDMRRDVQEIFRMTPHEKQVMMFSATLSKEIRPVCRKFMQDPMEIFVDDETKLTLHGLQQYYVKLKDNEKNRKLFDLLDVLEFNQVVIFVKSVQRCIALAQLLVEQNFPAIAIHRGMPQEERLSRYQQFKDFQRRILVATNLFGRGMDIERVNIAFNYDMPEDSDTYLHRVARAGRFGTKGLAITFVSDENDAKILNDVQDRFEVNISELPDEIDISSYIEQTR
Chain of UniProt Q14566 (Q14566 whole entry, looked up): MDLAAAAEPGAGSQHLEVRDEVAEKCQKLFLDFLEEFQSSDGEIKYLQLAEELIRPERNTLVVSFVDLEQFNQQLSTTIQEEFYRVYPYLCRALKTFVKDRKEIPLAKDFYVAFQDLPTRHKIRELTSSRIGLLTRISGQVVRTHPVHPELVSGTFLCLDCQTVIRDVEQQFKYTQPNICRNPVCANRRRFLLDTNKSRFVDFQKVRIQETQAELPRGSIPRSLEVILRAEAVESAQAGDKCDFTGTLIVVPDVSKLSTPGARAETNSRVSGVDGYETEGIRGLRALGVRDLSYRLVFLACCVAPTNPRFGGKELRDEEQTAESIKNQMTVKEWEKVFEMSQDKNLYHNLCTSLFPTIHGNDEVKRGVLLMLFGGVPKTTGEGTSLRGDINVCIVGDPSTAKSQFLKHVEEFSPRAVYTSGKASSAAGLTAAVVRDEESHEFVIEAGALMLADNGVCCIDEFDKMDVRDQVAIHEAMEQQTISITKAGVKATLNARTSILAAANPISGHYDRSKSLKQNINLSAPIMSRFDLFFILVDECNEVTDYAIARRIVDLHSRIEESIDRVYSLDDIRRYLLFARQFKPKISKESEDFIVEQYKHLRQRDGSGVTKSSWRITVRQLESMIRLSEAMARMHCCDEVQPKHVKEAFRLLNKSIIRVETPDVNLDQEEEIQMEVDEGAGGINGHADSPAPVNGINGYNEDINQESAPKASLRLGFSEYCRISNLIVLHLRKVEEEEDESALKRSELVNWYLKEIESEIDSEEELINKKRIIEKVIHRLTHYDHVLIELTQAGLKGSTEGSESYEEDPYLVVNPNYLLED
Chain of UniProt P98194 (P98194 whole entry, looked up): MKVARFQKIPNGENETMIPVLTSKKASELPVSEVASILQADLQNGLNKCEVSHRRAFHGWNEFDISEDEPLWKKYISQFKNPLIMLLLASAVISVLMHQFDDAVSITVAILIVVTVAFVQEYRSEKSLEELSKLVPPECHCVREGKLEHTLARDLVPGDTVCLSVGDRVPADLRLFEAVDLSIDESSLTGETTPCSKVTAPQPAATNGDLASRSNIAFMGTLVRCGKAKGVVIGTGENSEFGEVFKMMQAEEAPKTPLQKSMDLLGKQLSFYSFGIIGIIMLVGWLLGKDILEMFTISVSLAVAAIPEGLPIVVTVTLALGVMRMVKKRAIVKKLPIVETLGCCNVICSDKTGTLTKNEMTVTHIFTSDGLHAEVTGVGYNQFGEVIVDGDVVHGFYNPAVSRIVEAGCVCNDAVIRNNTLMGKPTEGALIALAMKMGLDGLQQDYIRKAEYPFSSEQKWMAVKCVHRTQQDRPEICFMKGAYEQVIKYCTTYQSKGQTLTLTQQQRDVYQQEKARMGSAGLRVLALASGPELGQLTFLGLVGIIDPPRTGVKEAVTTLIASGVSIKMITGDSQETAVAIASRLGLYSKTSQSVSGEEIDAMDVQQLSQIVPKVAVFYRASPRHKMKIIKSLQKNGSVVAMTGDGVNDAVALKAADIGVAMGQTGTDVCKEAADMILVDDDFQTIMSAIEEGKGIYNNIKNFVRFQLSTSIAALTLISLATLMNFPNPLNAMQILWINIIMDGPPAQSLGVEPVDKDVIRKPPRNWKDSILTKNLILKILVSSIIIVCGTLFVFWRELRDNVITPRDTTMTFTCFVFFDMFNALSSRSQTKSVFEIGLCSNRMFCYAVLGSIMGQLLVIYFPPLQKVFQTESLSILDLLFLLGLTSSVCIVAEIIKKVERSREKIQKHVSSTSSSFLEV
Chain of UniProt Q08380 (Q08380 whole entry, looked up): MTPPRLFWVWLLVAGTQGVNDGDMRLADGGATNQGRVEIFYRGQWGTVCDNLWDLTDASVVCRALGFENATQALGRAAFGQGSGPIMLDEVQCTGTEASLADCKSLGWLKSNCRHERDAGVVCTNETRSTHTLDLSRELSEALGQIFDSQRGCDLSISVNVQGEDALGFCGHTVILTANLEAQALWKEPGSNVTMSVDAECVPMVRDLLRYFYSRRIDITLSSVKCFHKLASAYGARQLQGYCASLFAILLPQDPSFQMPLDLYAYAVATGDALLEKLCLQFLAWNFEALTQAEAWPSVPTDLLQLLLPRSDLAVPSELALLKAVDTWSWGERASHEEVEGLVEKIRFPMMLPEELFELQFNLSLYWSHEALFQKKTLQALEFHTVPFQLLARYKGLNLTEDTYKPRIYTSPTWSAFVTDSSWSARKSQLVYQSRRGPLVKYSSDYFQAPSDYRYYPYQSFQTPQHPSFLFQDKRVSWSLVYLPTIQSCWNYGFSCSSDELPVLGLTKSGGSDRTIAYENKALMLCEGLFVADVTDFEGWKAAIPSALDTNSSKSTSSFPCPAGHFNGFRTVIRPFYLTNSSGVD
Chain of UniProt P62633 (P62633 whole entry, looked up): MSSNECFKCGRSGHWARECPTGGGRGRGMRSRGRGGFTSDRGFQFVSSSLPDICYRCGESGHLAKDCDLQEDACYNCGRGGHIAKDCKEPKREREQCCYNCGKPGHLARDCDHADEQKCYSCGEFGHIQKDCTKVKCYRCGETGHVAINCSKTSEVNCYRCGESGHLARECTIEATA
Chain of UniProt Q12834 (Q12834 whole entry): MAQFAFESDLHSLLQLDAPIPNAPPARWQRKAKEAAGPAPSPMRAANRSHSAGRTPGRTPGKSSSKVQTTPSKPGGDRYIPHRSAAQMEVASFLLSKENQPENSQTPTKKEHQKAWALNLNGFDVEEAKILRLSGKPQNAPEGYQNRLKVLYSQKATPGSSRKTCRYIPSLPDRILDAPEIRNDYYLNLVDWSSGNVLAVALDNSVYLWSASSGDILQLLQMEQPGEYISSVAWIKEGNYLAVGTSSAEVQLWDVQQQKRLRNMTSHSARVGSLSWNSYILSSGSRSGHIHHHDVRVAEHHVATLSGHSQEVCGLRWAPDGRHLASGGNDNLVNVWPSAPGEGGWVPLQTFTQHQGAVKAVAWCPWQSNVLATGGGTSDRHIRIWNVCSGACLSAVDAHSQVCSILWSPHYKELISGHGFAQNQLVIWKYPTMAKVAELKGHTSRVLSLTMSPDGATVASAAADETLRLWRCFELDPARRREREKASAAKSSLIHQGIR
Chain of UniProt P53384 (P53384 whole entry, looked up): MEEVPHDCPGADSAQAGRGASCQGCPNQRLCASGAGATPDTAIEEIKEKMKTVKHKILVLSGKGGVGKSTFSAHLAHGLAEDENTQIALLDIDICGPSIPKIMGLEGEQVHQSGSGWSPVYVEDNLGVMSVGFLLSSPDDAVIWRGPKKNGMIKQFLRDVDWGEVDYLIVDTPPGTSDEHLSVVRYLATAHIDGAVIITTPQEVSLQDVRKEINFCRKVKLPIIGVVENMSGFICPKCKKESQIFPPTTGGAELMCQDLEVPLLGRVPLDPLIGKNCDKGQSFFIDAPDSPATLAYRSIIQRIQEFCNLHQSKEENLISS

log2 ratio of iodoacetamide-alkyne labeling, active:
TLE1 C526 (UniProt Q04724) 1.15
AKIRIN2 C3 (UniProt Q53H80) 1.11
AKAP12 C1399 (UniProt Q02952) 1.16
CDC20 C364 (UniProt Q12834) 1.22
LGALS3BP C496 (UniProt Q08380) 1.72
MAP7D1 C361 (UniProt Q3KQU3) 1.65
SQSTM1 C113 (UniProt Q13501) 1.2
ACTR3 C235 (UniProt P61158) 1.28
NUBP1 C22 (UniProt P53384) 2.24
NUMA1 C961 (UniProt Q14980) 1.55

log2 ratio of iodoacetamide-alkyne labeling, inactive:
PPP5C C452 (UniProt P53041) 0.0827
DOCK11 C409 (UniProt Q5JSL3) -0.0544
DDX39B C198 (UniProt Q13838) -0.129
HNRNPH2 C34 (UniProt P55795) 0.0589
SPTAN1 C1930 (UniProt Q13813) 0.167
MCM6 C242 (UniProt Q14566) 0.192
UniProt P61163_C34 0.205
HK2 C158 (UniProt P52789) 0.246
GRB2 C32 (UniProt P62993) 0.167
CAP1 C93 (UniProt Q01518) 0.152
MAP7D1 C373 (UniProt Q3KQU3) 0.815
UniProt Q3LXA3_C24 0.218
CNBP C171 (UniProt P62633) -0.0616
UniProt P62273_C39 0.0855
USP14 C415 (UniProt P54578) -0.369
UniProt Q5MNZ6_C6 0.235
HNRNPUL2 C308 (UniProt Q1KMD3) 0.826
TRIM28 C717 (UniProt Q13263) -0.00982
RRP12 C799 (UniProt Q5JTH9) 0.107
UniProt Q02750_C376 -0.129
DYNC1H1 C4510 (UniProt Q14204) 0.182
ATP2C1 C162 (UniProt P98194) 0.0772
TJAP1 C172 (UniProt Q5JTD0) 0.251
GFPT1 C55 (UniProt Q06210) 0.387
HNRNPU C450 (UniProt Q00839) 0.018
ACTR3 C12 (UniProt P61158) 0.212
